The source of these data is ChEMBL document CHEMBL1961873, “Compounds: GSK PKIS; Assays: Nanosyn kinase panel” (2012).

Broadly, the inhibition is the relative decrease from the control value, in per cent.

The target of test [1] is T1, Tyrosine-protein kinase ITK/TSK (Homo sapiens) (UniProt Q08881).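 Further: values are mean percent inhibition of ITK from the GSK PKIS screen.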
T1 sequence (whole entry): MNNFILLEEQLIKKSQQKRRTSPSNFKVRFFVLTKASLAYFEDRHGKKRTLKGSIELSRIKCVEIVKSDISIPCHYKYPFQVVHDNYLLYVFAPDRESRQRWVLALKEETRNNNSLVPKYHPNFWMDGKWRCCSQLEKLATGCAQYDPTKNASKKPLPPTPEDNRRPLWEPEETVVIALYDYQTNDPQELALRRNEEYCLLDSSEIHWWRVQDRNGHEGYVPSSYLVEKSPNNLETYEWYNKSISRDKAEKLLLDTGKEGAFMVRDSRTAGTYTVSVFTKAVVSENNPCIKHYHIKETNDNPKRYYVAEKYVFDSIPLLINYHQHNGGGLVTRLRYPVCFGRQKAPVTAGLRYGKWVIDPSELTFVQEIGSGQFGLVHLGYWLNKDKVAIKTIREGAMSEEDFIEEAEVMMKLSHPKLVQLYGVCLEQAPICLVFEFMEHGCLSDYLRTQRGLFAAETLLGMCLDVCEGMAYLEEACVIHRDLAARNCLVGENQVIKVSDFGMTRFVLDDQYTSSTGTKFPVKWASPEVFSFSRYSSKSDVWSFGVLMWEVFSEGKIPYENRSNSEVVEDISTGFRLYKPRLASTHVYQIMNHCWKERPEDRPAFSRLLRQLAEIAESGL
The following applies: at 1 µM.

Test [2] has as its target Tyrosine-protein kinase JAK1 (Homo sapiens) (UniProt P23458). The following applies: at 0.1 µM.
For test [3] the target is unchanged. The following applies: at 1 µM.
The target in test [4] is Tyrosine-protein kinase JAK2 (Homo sapiens) (UniProt O60674). The following applies: at 0.1 µM.
Chain of Tyrosine-protein kinase JAK2 (Homo sapiens) (O60674 whole entry): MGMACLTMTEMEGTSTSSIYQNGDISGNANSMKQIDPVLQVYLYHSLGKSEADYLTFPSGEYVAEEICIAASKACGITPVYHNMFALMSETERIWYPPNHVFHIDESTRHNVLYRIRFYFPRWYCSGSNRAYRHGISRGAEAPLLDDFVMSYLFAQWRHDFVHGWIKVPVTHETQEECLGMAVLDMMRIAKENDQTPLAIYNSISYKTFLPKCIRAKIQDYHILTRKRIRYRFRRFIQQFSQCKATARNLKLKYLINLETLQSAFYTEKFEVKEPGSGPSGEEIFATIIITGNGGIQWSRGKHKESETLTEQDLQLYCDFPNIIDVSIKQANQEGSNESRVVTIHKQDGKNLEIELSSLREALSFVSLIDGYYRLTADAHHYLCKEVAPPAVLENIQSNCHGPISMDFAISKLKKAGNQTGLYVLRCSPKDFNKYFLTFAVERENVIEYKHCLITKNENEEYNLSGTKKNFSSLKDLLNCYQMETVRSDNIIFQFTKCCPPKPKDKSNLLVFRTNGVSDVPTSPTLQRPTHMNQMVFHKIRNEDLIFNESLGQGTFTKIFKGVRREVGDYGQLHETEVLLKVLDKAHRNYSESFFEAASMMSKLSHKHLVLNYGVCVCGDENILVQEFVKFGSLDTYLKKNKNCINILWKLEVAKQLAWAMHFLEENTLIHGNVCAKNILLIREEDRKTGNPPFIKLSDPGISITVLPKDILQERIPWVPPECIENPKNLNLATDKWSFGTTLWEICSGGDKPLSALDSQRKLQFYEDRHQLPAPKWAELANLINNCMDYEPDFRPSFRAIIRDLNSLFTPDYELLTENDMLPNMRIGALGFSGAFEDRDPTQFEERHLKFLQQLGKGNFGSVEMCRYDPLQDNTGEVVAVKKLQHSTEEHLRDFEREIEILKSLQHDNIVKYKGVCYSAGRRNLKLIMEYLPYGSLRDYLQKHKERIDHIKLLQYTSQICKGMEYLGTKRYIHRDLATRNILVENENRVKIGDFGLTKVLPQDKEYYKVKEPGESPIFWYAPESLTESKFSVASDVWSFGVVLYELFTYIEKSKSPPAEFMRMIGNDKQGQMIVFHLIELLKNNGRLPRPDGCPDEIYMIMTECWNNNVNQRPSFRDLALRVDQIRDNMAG
For test [5] the target is unchanged. The following applies: at 1 µM.
In test [6] the target is T2, Tyrosine-protein kinase JAK3 (Homo sapiens) (UniProt P52333).
T2 sequence (whole entry): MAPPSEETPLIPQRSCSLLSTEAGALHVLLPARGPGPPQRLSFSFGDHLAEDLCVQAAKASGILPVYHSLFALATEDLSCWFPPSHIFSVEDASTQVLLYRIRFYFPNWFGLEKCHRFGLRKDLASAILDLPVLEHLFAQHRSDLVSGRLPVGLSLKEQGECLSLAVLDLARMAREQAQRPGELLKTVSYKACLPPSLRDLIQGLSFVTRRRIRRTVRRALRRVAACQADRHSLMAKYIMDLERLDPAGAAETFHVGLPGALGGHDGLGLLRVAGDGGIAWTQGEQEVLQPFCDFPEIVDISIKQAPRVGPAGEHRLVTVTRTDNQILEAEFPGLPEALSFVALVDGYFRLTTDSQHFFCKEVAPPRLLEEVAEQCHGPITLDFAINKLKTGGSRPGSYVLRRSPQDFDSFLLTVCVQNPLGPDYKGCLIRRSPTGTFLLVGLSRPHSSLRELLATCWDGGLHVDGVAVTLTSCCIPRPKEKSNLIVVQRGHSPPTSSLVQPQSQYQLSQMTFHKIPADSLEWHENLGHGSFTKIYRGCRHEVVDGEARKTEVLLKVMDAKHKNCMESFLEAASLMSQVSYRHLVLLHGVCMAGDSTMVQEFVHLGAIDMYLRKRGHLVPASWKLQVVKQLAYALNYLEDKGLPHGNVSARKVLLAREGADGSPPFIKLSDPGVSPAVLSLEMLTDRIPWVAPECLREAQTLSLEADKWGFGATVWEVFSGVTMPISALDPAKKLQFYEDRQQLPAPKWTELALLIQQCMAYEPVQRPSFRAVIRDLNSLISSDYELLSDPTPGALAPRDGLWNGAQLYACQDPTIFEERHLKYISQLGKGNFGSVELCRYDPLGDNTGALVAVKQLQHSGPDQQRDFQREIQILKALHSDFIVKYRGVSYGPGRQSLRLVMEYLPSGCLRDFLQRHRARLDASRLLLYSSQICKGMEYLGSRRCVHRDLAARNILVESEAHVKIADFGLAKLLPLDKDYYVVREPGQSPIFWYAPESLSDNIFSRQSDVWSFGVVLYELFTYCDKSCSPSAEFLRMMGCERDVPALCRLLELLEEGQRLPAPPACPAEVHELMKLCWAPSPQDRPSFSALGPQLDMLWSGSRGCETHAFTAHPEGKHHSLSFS
The following applies: at 0.1 µM.

The target of test [7] is T2, Tyrosine-protein kinase JAK3 (Homo sapiens). The following applies: at 1 µM.
In test [8] the target is Vascular endothelial growth factor receptor 2 (Homo sapiens) (UniProt P35968). Particulars: at 0.1 µM.
Test [9] has the same target. The following applies: at 1 µM.
For test [10], the target named is Mast/stem cell growth factor receptor Kit (Homo sapiens) (UniProt P10721). Particulars: at 0.1 µM.
Chain of Mast/stem cell growth factor receptor Kit (Homo sapiens) (P10721 whole entry): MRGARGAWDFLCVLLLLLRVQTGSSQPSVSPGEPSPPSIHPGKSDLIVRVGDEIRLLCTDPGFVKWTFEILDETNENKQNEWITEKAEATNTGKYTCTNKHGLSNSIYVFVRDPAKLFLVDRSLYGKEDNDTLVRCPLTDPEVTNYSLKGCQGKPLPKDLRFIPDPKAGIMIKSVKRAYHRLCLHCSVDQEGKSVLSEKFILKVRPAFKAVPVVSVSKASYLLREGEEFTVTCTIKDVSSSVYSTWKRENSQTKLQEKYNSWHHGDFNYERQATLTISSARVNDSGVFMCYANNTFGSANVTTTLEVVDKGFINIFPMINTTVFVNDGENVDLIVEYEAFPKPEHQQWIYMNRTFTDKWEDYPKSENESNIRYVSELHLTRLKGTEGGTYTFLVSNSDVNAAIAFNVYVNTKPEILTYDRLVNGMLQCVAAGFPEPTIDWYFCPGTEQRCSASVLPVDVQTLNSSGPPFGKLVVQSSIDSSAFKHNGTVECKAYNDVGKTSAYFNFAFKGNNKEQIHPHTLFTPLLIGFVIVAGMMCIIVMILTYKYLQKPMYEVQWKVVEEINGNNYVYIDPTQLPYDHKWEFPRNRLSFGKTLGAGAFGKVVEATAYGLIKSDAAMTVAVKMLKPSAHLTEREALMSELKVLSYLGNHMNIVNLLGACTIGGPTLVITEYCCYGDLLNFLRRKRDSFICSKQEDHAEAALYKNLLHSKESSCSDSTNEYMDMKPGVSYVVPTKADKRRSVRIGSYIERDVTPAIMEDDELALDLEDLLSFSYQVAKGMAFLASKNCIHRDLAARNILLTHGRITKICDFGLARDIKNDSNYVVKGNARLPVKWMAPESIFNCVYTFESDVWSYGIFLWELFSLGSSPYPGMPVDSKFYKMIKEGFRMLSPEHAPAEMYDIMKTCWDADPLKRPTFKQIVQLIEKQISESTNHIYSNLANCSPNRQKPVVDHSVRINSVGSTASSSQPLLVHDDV
For test [11] the target is unchanged. The following applies: at 1 µM.
For test [12], the system named is Mast/stem cell growth factor receptor Kit (Homo sapiens), P10721 [D816V]. The following applies: at 0.1 µM.
Chain of Mast/stem cell growth factor receptor Kit (Homo sapiens), P10721 [D816V] (P10721 whole entry D816V): as the sequence (P10721 whole entry) above, with D816V counted along it
The test system is the same in test [13]. The following applies: at 1 µM.
The test system of test [14] is Mast/stem cell growth factor receptor Kit (Homo sapiens), P10721 [T670I]. Particulars: at 0.1 µM.
Chain of Mast/stem cell growth factor receptor Kit (Homo sapiens), P10721 [T670I] (P10721 whole entry T670I): as the sequence (P10721 whole entry) above, with T670I counted along it
The test system is the same in test [15]. Particulars: at 1 µM.
Test [16] concerns Mast/stem cell growth factor receptor Kit (Homo sapiens), P10721 [V560G]. The following applies: at 0.1 µM.
Chain of Mast/stem cell growth factor receptor Kit (Homo sapiens), P10721 [V560G] (P10721 whole entry V560G): as the sequence (P10721 whole entry) above, with V560G counted along it
Test [17] has the same test system. The following applies: at 1 µM.
Test [18] deals with Tyrosine-protein kinase Lck (Homo sapiens) (UniProt P06239). The following applies: at 0.1 µM.
Chain of Tyrosine-protein kinase Lck (Homo sapiens) (P06239 2-509 limits assumed): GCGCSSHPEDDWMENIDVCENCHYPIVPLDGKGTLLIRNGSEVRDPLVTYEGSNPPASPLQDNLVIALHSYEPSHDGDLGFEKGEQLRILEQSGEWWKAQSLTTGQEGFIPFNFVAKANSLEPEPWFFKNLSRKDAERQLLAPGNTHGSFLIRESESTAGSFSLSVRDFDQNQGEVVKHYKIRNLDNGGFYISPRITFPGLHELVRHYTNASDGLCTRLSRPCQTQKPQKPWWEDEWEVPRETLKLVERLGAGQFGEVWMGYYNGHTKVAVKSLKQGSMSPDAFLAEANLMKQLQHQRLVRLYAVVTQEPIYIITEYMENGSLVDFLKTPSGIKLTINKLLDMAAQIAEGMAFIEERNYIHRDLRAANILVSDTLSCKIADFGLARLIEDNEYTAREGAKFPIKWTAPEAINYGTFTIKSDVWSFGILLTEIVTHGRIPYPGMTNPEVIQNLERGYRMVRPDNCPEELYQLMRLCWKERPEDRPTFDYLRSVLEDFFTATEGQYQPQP
The target is the same in test [19]. The following applies: at 1 µM.
Test [20] concerns the target Leukocyte tyrosine kinase receptor (Homo sapiens) (UniProt P29376). The following applies: at 0.1 µM.

Chain of Leukocyte tyrosine kinase receptor (Homo sapiens) (P29376 whole entry): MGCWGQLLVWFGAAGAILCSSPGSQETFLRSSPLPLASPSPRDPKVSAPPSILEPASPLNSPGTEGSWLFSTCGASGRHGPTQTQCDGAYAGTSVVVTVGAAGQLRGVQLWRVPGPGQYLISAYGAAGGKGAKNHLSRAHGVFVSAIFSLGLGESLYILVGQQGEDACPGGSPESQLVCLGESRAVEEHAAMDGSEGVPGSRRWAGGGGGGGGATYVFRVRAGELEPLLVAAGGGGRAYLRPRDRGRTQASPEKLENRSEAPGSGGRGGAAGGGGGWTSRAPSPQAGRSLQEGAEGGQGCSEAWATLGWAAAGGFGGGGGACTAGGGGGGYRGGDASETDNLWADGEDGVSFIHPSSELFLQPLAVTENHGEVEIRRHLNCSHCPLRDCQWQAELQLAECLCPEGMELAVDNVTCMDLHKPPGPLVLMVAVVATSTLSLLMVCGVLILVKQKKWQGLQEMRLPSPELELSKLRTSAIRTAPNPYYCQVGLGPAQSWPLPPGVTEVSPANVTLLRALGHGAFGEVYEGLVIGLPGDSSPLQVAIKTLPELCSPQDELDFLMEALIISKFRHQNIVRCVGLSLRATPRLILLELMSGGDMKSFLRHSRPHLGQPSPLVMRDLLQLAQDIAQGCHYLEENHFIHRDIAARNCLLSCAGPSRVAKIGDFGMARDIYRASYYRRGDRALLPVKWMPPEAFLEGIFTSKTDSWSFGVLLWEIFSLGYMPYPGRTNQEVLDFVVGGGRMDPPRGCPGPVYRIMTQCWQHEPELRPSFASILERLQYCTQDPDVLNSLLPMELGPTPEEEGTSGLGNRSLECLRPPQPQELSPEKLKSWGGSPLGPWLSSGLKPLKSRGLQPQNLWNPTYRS
Chain of Tyrosine-protein kinase JAK1 (Homo sapiens) (P23458 whole entry): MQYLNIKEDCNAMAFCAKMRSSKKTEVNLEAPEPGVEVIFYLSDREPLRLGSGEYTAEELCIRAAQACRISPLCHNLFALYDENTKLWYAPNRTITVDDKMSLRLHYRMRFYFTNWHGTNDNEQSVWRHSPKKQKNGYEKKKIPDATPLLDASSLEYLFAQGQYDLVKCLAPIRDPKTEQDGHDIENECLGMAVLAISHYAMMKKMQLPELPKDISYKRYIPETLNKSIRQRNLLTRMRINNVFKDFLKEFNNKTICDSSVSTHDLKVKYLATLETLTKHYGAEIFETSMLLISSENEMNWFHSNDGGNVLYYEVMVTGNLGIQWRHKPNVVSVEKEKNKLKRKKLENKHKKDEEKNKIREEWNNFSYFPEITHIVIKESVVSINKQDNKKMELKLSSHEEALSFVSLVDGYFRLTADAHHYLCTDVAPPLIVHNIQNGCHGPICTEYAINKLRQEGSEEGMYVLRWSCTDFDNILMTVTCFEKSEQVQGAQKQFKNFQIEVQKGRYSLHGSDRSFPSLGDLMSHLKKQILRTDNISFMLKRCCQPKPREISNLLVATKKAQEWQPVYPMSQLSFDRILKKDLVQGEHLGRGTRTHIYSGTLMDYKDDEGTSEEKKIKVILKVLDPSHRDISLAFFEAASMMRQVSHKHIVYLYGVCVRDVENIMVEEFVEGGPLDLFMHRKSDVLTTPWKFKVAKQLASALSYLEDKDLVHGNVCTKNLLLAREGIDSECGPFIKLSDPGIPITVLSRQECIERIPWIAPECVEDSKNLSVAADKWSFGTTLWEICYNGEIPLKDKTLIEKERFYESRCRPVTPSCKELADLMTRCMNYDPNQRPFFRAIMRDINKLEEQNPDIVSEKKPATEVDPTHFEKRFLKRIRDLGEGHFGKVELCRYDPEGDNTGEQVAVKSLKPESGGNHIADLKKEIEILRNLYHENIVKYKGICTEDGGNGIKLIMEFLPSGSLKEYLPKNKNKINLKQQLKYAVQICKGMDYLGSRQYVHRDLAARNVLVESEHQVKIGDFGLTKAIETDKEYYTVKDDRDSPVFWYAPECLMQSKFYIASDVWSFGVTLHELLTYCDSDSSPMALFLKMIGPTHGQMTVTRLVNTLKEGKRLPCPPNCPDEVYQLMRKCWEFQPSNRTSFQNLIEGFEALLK

For the molecule `COc1ccc2ncn(-c3cc(O[C@H](C)c4ccccc4Cl)c(C(N)=O)s3)c2c1`, the inhibition was -2.51% in test [1]; -3.1% in test [2]; 2.15% in [3]; 1.31% in [4]; 1.04% in test [5]; -7% in test [6]. The inhibition is -5.28% in test [7]; 3.61% in test [8]; 13.4% in test [9]; 4.64% in test [10]; 23.1% in test [11]; 2.74% in test [12]. Besides, the inhibition in [13] was 7.75%; in test [14], 2.4%; in test [15], 7.3%; in test [16] it was -1.68%; in test [17] it was 0.26%; in test [18], -2.03%. Further, the figures for the inhibition in test [19] and in test [20] were -1.76% and 2.73%, respectively.
For `COc1cc(Nc2ncc3c(C)nc(-c4cccc(C(F)(F)F)c4)n3n2)cc(OC)c1OC`, the inhibition in test [1] was 13.5%; in test [2], 3.02%; in test [3], 8.95%; in test [4], 1.27%; in [5], 11.1%; in test [6], -0.52%. Further, the inhibition in [7] is 4.91%; in [8], 4.26%; in [9] it was 8.61%; in test [10], 11.1%; in [11] it was 44.8%; in [12] it was 4.72%. Moreover, the inhibition in test [13] was 5.97%; in test [14], 1.57%; in [15], 7.22%; in test [16] it was -0.27%; in test [17] it was 7.67%; in test [18], 3.24%. The inhibition in [19] amounted to 20.1%; in test [20] it was 4.18%.
For `Fc1ccc(-c2ncn(C3CCNCC3)c2-c2ccnc(Oc3ccc(Oc4ccccc4)cc3)n2)cc1`, the inhibition amounted to 2.41% in test [1]; 1.18% in [2]; 1.84% in test [3]; 2.34% in test [4]; 3.84% in [5]; 1.04% in test [6]. For the same molecule, the inhibition was 0.1% in test [7]; 2.97% in [8]; 10.7% in test [9]; 2.94% in [10]; 6.51% in test [11]; 2.38% in [12]. Further, the inhibition is 2.59% in test [13]; 1.59% in [14]; 1.82% in test [15]; -2.65% in test [16]; -3.42% in test [17]; 4.01% in [18]. The results for the inhibition in test [19] and in test [20] were 4.76% and 3.78%, respectively.
`O=C(Nc1n[nH]c2nc(-c3ccco3)ccc12)C1CC1`: the inhibition was 2.43% in test [1]; -0.37% in [2]; -0.27% in test [3]; 0.87% in test [4]; 2.09% in test [5]; 0.01% in test [6]. Further, the inhibition in test [7] was 2.11%; in [8], 7.28%; in test [9], 14%; in test [10] it was 3.39%; in test [11] it was 1.57%; in test [12], -0.41%. For the same molecule, the inhibition in test [13] was determined as 0.03%; in test [14], 1.03%; in test [15] it was 2.02%; in test [16] it was 3.13%; in test [17], 6.74%; in test [18] it was 1.24%. Besides, the figures for the inhibition in [19] and in [20] were 3.59% and 1.06%, respectively.
As for `O=C(Nc1n[nH]c2cc(-c3cc(F)ccc3F)ccc12)C1CC1`, the inhibition was 7.94% in test [1]; 3.49% in [2]; 8.44% in test [3]; 1.64% in [4]; 1.73% in test [5]; -0.26% in test [6]. Moreover, the inhibition in test [7] is -0.99%; in [8], 6.28%; in [9], 12%; in test [10], 4.01%; in [11], 7.05%; in test [12], 1.5%. The inhibition in test [13] came to 3.88%; in [14], 2.63%; in test [15], 3.43%; in test [16] it was 1.22%; in [17], 1.15%; in test [18], 1.37%. The figures for the inhibition in test [19] and in test [20] were 6.57% and 6.64%, respectively.
On to `Cc1ccc(NC(=O)c2ccoc2)cc1-c1ccc(C(=O)NCC2CC2)cc1`, for which the inhibition in test [1] was 1.05%; in [2], 1%; in test [3], 2.95%; in [4], 0%; in [5], -1.25%; in [6], -1.84%. For the same molecule, the inhibition in test [7] is -0.47%; in test [8] it was 15.3%; in [9], 62%; in [10], 1.57%; in [11], 0.22%; in [12], 3.87%. Moreover, the inhibition in test [13] is 3.1%; in [14], 1.06%; in test [15], 1.82%; in test [16], 0.04%; in [17] it was -1.21%; in test [18], 2.02%. Moreover, the figures for the inhibition in test [19] and in test [20] were 3.87% and 2.79%, respectively.
